From PubChem BioAssay (NCATS) come the findings set out here.

SMILES strings stand for the structures. Inconclusive results are not listed. Unmarked numbers belong to inactive results. Calls of active or inactive are those of the source. The call rests on the fitted dose curve; in most records, active means well fitted inhibition curve with a large enough effect; inconclusive means small, poorly fitted or top-dose-only effect; inactive means flat fitted curve, though single readings scatter.

The assay in a line: qHTS for Inhibitors of Plasmodium falciparum (DD2) proliferation (AID 504314).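 Further: plate controls were DMSO vehicle for no effect and artemisinin wells for full effect.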 To be noted: P. falciparum Dd2 in erythrocytes, SYBR Green growth, 72 h; series mostly up to 6.11 µM; activity, negative = inhibition: at the top concentration. An excerpt: Plasmodium falciparum is a virulent malarial parasite that kills 1-2 million people worldwide each year. Malaria not only inflicts tremendous suffering and morbidity on the human population, but has dramatically influenced the course of civilization with profound sociological and economic implications (Shah, S. 2010). Transmitted by mosquitoes, the sporozoite form of the parasite enters the blood stream to infect hepatocytes, where they become merozoites that infect red blood cells (erythrocytes). Within erythrocytes, merozoites begin a […] cycle of growth and division, after which the parasite is released to infect new red blood cells. Gametocytes, which form within erythrocytes as well, circulate in the bloodstream and are ingested by the mosquito, thereby completing the life cycle (see CDC website). To profile malarial lines for differential chemical responses and to identify inhibitors of malarial growth, an assay that measures P. falciparum growth and replication within erythrocytes was employed. This assay uses a DNA binding fluorescent dye (SYBR Green) to detect parasite DNA following cell lysis. Because mature erythrocytes lack DNA, only Plasmodium-derived DNA is detected. The P. falciparum line cp250, derived from a malarial isolate from Cambodia, (Mu, J., et al. 2010) was added to the panel of lines, Dd2, HB3, 7G8 and GB4 in this study.
Laboratory of Assay Development and Screening Technology [ADST] and NIH Chemical Genomics Center [NCGC]
Boston University, Chemistry Department, Center for Chemical Methodology and Library Development [CMLD-BU]
NIH National Institute of Allergy and Infectious Diseases [NIAID]
ADST Assay Protocol Summary:
The 1536-well SYBR Green viability assay was based on the method of Bennett et al (2004) and described previously in 1536-well format (Yuan J., et al. 2009). For screening 3 ul culture medium was dispensed into 1536 well black clear bottom plates (Aurora Biotechnologies) using a Multidrop Combi (Thermo Fisher Scientific Inc.), 23 nL compounds in DMSO were added by a pin transfer (Cleveland, P.H. and Koutz, P.J, 2005) using a pin tool-based delivery system (Kalypsys), and 5 ul of erythrocytes infected with P. falciparum one of five lines (cp250, Dd2, HB3, 7G8 or GB4, 0.3% parasitemia, 2.5% hematocrit final concentration) were added. The plates were incubated at 37C in a humidified incubator in 5% CO2 for 72 h, and 2 ul lysis buffer (20 mM Tris HCl, 10 mM EDTA, 0.16% saponin, 1.6% triton X, 10X SYBR Green I (supplied as 10,000X final concentration by Invitrogen) was added to each well. The plates were mixed for 25 sec with gentle shaking and incubated overnight at room temperature in the dark. The following morning, fluorescence intensity at 485(14) nm excitation and 535(25) nm emission wavelengths was measured on an EnVision (Perkin Elmer) plate reader. Plate reads were normalized relative to the control inhibitor (0.29 uM artemisinin) and vehicle (DMSO) wells present on each plate and then corrected by an algorithm using vehicle-only control plates at the beginning and end of the compound plate stack.
Shah, S. (2010). The Fever: how malaria has ruled humankind for 500,000 years. New York, Sarah Crichton Books.
CDC web site, http://www.cdc.gov/malaria/about/biology/index.html
Mu, J., Myers, R.A., Jiang, H., Liu, S., Ricklefs, S., Waisberg, M., Chotivanich, K., Wilairatana, P., Krudsood, S., White, N.J., et Plasmodium falciparum genome-wide scans for positive selection, recombination hot spots and resistance to antimalarial drugs Nature Genetics 2010, 42, pp 268-271
Bennett TN, Paguio, M., Gligorijevic, B., Seudieu, C., Kosar, A. D., Davidson, E., and Roepe, P. D. Novel, rapid, and inexpensive cell-based quantification of antimalarial drug efficacy Antimicrobial Agents Chemother. 2004, 48(5): pp 1807-10
Yuan J, Johnson RL, Huang RL, Wichterman J, Jiang HY, Hayton K, Fidock DA, Wellems TE, Inglese J, Austin CP, Su XZ. […]
(Quantitative high-throughput screening tests each substance at several concentrations.)
For `CCOC(=O)[C@@]12[C@@H]3[C@@H](CCN3C(=O)N[C@H]1c1ccccc1)C2(C)C`, the “activity, negative = inhibition” value is -8.25%.
The same measure, in the same setting: the same measure for `COC(=O)[C@@]1(C=C[C@@H](C)[C@H](OC)c2ccccc2Br)[C@@H]2Oc3ccccc3[C@@H]21`: -0.786%; for `CO[C@@H]1c2ccccc2[C@H]2C(C(=O)O)c3c(n(C)c4ccccc34)[C@H]2[C@H]1C` (some centres not stated): -7.32%; for `COC(=O)[C@@]1(C=C2c3ccccc3[C@@H](OC)[C@@H]2C)[C@@H]2Oc3ccccc3[C@@H]21`: -6.1%.
Still for that read-out and setting: the same measure for `CCOC(=O)[C@@]12C3[C@@H](CCN3C(=O)N[C@@H]1c1ccccc1)[C@@H]2C` (some centres not stated): 4.98%.
Same read-out and setting: the same measure for `COC(=O)[C@@]1(C=C2c3ccc(F)cc3[C@@H](OC)[C@@H]2C)[C@@H]2Oc3ccccc3[C@@H]21`: -9.95%.
Consider `COC(=O)C1=NN=C(C(=O)OC)[C@@]2(C)c3ccccc3NC12` (some centres not stated), for which the “activity, negative = inhibition” value was -1.72%.
Same read-out and setting: the same measure for `CCOC(=O)[C@]12C[C@]3(OC)CCN(C(=O)N[C@@H]1c1ccccc1)[C@@H]32`: 0.483%.
The same measure, in the same setting: the same measure for `CCOC(=O)[C@]12C[C@@H]3OCCN(C(=O)N[C@@H]1c1ccccc1)[C@@H]32`: -3.26%; for `CCOC(=O)[C@]12C[C@@H]3CCN(C(=O)N(C(C)=O)[C@@H]1c1ccccc1)[C@@H]32`: -3.21%; for `C=C1[C@@H]2CCN3C(=O)N[C@@H](c4ccccc4)[C@@]1(C(=O)OCC)C23` (some centres not stated): -1.13%.
Still for that read-out and setting: the same measure for `COC(=O)C1=C2CCCO[C@H]2[C@@H]2[C@@H](C)[C@H](OC)c3ccccc3[C@@H]12`: 0.224%.
`CC(=O)[C@]12C[C@@H]3CCCN(C(=O)N[C@@H]1c1ccccc1)[C@@H]32`: the “activity, negative = inhibition” value was -0.189%.
Still for that read-out and setting: the same measure for `CC(=O)[C@]12[C@H](c3ccccc3)[C@@H]3CCN(C(=O)N[C@H]1c1ccccc1)[C@@]32C`: -11.4%.
For the compound `CCC[C@]12CCN3C(=O)N[C@@H](c4ccccc4)[C@](C(=O)OCC)(C1)[C@H]32`, the “activity, negative = inhibition” value is -3.63%.
For the compound `COC(=O)C1C2CC(C)C(c3ccccc32)N1C(=O)C(F)(F)F` (configuration not stated), the compound was classed as inactive.
Take `CC(=O)[C@]12C[C@]3(C)CCCN(C(=O)N[C@@H]1c1ccccc1)C32` (some centres not stated): the “activity, negative = inhibition” value is -1.91%.
Same read-out and setting: the same measure for `COC(=O)C1=C[C@H]([C@@H](C)[C@H](OC)c2ccccc2Br)[C@H]2[C@H]1c1ccccc1N2C`: -7.23%.
`COC(=O)C1(C)C2CC(C)C(c3ccccc32)N1C(=O)C(F)(F)F` (configuration not stated): the “activity, negative = inhibition” value was -2.12%.
On the same count and under the same terms, the same measure for `C=C(C)C(=O)CP(=O)(OCC)OCC`: -2.57%; for `CCOC(=O)[C@]12C[C@]3(C)CCN(C(=O)N[C@@H]1c1ccccc1)[C@@H]32`: 1.52%.
Still for that read-out and setting: the same measure for `COC(=O)[C@]12C[C@@H]3CCN(C(=O)N[C@@H]1c1ccccc1)[C@@]32C`: 5.21%.
On the same count and under the same terms, the same measure for `CC(=O)[C@@]12C3[C@@H](CCN3C(=O)N[C@H]1c1ccccc1)[C@H]2c1ccccc1` (some centres not stated): -6.22%; for `COC(=O)C1=C2CCO[C@@H]2[C@H]2[C@@H](C)[C@H](OC)c3ccccc3[C@H]12`: 3.37%.
With `COC(=O)C1=C2CCO[C@H]2[C@@H]2[C@@H](C)[C@H](OC)c3ccccc3[C@@H]12`, the “activity, negative = inhibition” value was -1%.
On the same count and under the same terms, the same measure for `COC(=O)[C@@H]1[C@@H](c2ccccc2)[C@H]2C(=O)c3c(OC)cc(OC)cc3O[C@@]12c1ccc(OC)cc1`: -4.81%.
Same read-out and setting: the same measure for `CCOC(=O)[C@]12C[C@]3(C)CCCN(C(=O)N[C@@H]1c1ccccc1)[C@@H]32`: 2.8%.
